Test [1] in a line: qHTS assay to identify small molecule agonists of H2AX - cell viability counter screen (AID 1224847; calls by dose curve; note: nearly all actives have a fitted effect of over 30% in size; note: potency is the fitted concentration of half-maximal effect). Particulars: CHO-K1 viability, CellTiter-Glo luminescence, 3 h; series mostly up to 154 µM. The method, boiled down: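 After overnight plating of 1000 CHO-K1 cells per well, a 15-concentration compound series was applied for 3 hr at 37C. Luminescence from CellTiter-Glo, read following 30 min at room temperature, reflected cell viability.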

A short description of test [2]: qHTS assay to identify small molecule antagonists of the estrogen related receptor (ERR) signaling pathway from Tox21 library (AID 1224848). Note: nearly all actives have a fitted effect of over 50% in size. Note: potency is the fitted concentration of half-maximal effect. The conditions noted are these: ERR reporter cell line, luciferase antagonist mode, 18 h; series mostly up to 92.4 µM. The method, boiled down: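 Screening used an ERR reporter line supplied by NTP, exposed for 18 h at 37 C to library compounds delivered in DMSO. Signal was luciferase luminescence developed with ONE-Glo at room temperature for 30 min.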
For orientation: Quantitative high-throughput screening tests each substance at several concentrations.

Test [3] can be described thus: qHTS assay to identify small molecule agonists of the estrogen related receptor (ERR) signaling pathway from Tox21 library (AID 1224849; calls by dose curve; note: nearly all actives have a fitted effect of over 15% in size). Particulars: ERR reporter cell line, ONE-Glo luciferase, 18 h. In short, it runs like this:
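ERR cells, 6 h pre-incubation 37 C/5% CO2; cpd in DMSO pinned; 18 h 37 C; ONE-Glo added, 30 min RT; luminescence read. Agonist mode, qHTS.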

A short description of test [4]: qHTS RealTime-Glo MT Cell Viability Assay in HepG2 cells - 24 hour (AID 1224867). Note: nearly all actives have a fitted effect of over 50% in size. Particulars: RealTime-Glo luminescence; series mostly up to 76.8 µM. In short, it runs like this: (§1)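 Real-time, nonlytic viability: 600 HepG2 cells/well mixed with NanoLuc enzyme plus prosubstrate; 5 h settle, compound (DMSO) added by pintool; luminescence monitored over 40 h at 37 C.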

A short description of test [5]: A CellTox Green Cytotoxicity Assay to monitor cytotoxicity in HEK293 cells - 0 hour (AID 1224869). Note: nearly all actives have a fitted effect of over 50% in size. Particulars: CellTox Green fluorescence; series mostly up to 76.8 µM. The method, boiled down:
(§2)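 Nonlytic real-time cytotoxicity: HEK293 + CellTox Green reagent plated, 5 h preincubation, pintool compound addition (23 nL in DMSO), 37 C for 40 h, fluorescence measured at successive time points.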

The nature of test [6]: qHTS RealTime-Glo MT Cell Viability Assay in HepG2 cells - 40 hour (AID 1224870). Note: nearly all actives have a fitted effect of over 50% in size. Particulars: RealTime-Glo luminescence; series mostly up to 76.8 µM. In short, it runs like this: (§3)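 HepG2 cells mixed with RealTime-Glo MT reagents (NanoLuc plus cell-permeant prosubstrate) were seeded at 600 cells/well, incubated 5 h at 37 C/5% CO2, then pinned with compounds in DMSO; nonlytic luminescence tracked viability during 40 h treatment.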

The nature of test [7]: A CellTox Green Cytotoxicity Assay to monitor cytotoxicity in HEK293 cells - 40 hour (AID 1224871). Note: nearly all actives have a fitted effect of over 45% in size. Note: potency is the fitted concentration of half-maximal effect. The conditions noted are these: CellTox Green fluorescence; series mostly up to 76.8 µM. In short, it runs like this:
as §2

A short description of test [8]: qHTS RealTime-Glo MT Cell Viability Assay in HEK293 cells - 16 hour (AID 1224872). Note: nearly all actives have a fitted effect of over 50% in size. Note: potency is the fitted concentration of half-maximal effect. Particulars: RealTime-Glo luminescence; series mostly up to 76.8 µM. The method, boiled down:
(§4)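 Cells + reagent dispensed (600 cells/well, HEK293) → 5 h at 37 C/5% CO2 → 23 nL compound in DMSO pinned → 40 h at 37 C → luminescence read at 0, 8, 16, 24, 32, 40 h.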

A short description of test [9]: qHTS RealTime-Glo MT Cell Viability Assay in HepG2 cells - 8 hour (AID 1224873). Note: nearly all actives have a fitted effect of over 55% in size. Particulars: RealTime-Glo luminescence; series mostly up to 76.8 µM. In short, it runs like this: as §3
Test [10] can be described thus: qHTS RealTime-Glo MT Cell Viability Assay in HEK293 cells - 40 hour (AID 1224874). Note: nearly all actives have a fitted effect of over 50% in size. Particulars: RealTime-Glo luminescence; max response: stronger effect = lower value. In short, it runs like this: (§5)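 Cells were seeded together with NanoLuc luciferase and a prosubstrate that viable cells reduce to a luciferase substrate. After a 5 h incubation at 37 C/5% CO2, compounds were added and luminescence was measured repeatedly during 40 h of treatment.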

Test [11] is described as follows: A CellTox Green Cytotoxicity Assay to monitor cytotoxicity in HEK293 cells - 24 hour (AID 1224875). Note: nearly all actives have a fitted effect of over 45% in size. The conditions noted are these: CellTox Green fluorescence; series mostly up to 76.8 µM. In short, it runs like this: as §2
Test [12] is described as follows: A CellTox Green Cytotoxicity Assay to monitor cytotoxicity in HepG2 cells - 16 hour (AID 1224876). Note: nearly all actives have a fitted effect of over 45% in size. Particulars: CellTox Green fluorescence; series mostly up to 76.8 µM. The method, boiled down:
(§6)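 Read-out is fluorescence of a cyanine dye excluded from live cells that stains DNA of dead HepG2 cells, with signal proportional to cytotoxicity. Plates were read at 0, 8, 16, 24, 32 and 40 h after compound addition.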

Test [13] in a line: qHTS RealTime-Glo MT Cell Viability Assay in HepG2 cells - 32 hour (AID 1224877). Note: nearly all actives have a fitted effect of over 55% in size. The conditions noted are these: RealTime-Glo luminescence; series mostly up to 76.8 µM. The method, boiled down:
as §1

Test [14] is described as follows: A CellTox Green Cytotoxicity Assay to monitor cytotoxicity in HepG2 cells - 24 hour (AID 1224878). Note: nearly all actives have a fitted effect of over 45% in size. Particulars: CellTox Green fluorescence; series mostly up to 76.8 µM. The method, boiled down:
as §6

Test [15] is described as follows: A CellTox Green Cytotoxicity Assay to monitor cytotoxicity in HepG2 cells - 40 hour (AID 1224879). Note: nearly all actives have a fitted effect of over 40% in size. Particulars: CellTox Green fluorescence; series mostly up to 76.8 µM. In short, it runs like this: as §6
Test [16] can be described thus: qHTS RealTime-Glo MT Cell Viability Assay in HEK293 cells - 0 hour (AID 1224880). Particulars: RealTime-Glo luminescence; series mostly up to 76.8 µM. In short, it runs like this:
as §5

A short description of test [17]: A CellTox Green Cytotoxicity Assay to monitor cytotoxicity in HEK293 cells - 32 hour (AID 1224881). Note: nearly all actives have a fitted effect of over 40% in size. Particulars: CellTox Green fluorescence; series mostly up to 76.8 µM. In short, it runs like this: as §2
A short description of test [18]: A CellTox Green Cytotoxicity Assay to monitor cytotoxicity in HepG2 cells - 0 hour (AID 1224882). Note: nearly all actives have a fitted effect of over 35% in size. Particulars: CellTox Green fluorescence; series mostly up to 76.8 µM. The method, boiled down:
as §6

Test [19] can be described thus: A CellTox Green Cytotoxicity Assay to monitor cytotoxicity in HepG2 cells - 32 hour (AID 1224883). Note: nearly all actives have a fitted effect of over 50% in size. The conditions noted are these: CellTox Green fluorescence; series mostly up to 76.8 µM. The method, boiled down:
as §6

A short description of test [20]: qHTS RealTime-Glo MT Cell Viability Assay in HEK293 cells - 32 hour (AID 1224868). Particulars: RealTime-Glo luminescence; series mostly up to 76.8 µM. In short, it runs like this: as §4

Where “and” joins values, the source holds several entries; their conditions need not be identical. Equal entries are not always repeated. Records with an inconclusive call do not appear. Some structures have more than one record in an assay (separate samples or runs), and their calls can disagree. Calls of active or inactive are those of the source. Unless noted, calls come from the whole dose curve; as a rule, active = well fitted curve in the direction sought with a large enough effect in the repeat runs; inconclusive = weak or mixed curves; inactive = no such curve, though single readings can be large; an effect the other way counts as inactive or inconclusive.
% is set by controls: 0 for no effect and ±100 for the full control effect.

Turning to `O=C(CC(C(=O)OC1CCCCC1)S(=O)(=O)O)OC1CCCCC1` (stereo not drawn), the Potency entry in [1], in [2], in [7], in [8], in test [11] and in test [12] was “inactive” in each case. Besides, the Potency entry in test [14], in test [15], in [16], in [17] and in [19] was “inactive” each time. Also, the activity change, positive = activation in [3] (at 92.4 µM (top of the series)) was 3.03% (inactive) and -2.61% (inactive). Moreover, the result in test [4], in [5], in test [6], in [9], in test [13] and in test [18] was inactive. Further, in test [10], the max response was 7.94% (inactive) and 16.6% (inactive).
With `O=c1[nH]nnc2ccccc12`, the Potency entry in [1], in [2], in test [20], in [7], in test [8] and in test [11] was “inactive” in each case. Further, the Potency result in test [12], in [14], in test [15], in test [16], in test [17] and in [19] was “inactive” throughout. In addition, the activity change, positive = activation in [3] (at 92.4 µM (top of the series)) was 5.04% (inactive) and -0.708% (inactive). Also, the outcome in test [4], in test [5], in [6], in test [9], in test [13] and in test [18] was inactive.
With `CCCCC(CC)COC(=O)C(C#N)=C(c1ccccc1)c1ccccc1` (stereo not drawn), the Potency result in [1], in [20], in test [7], in test [8], in test [11] and in test [12] was “inactive” in each case. The Potency entry in test [14], in test [15], in [16], in test [17] and in test [19] was “inactive” throughout. In addition, the Potency in test [2] is 23.7 µM (active). The activity change, positive = activation in [3] (at 42.5 µM (top of the series)) was -38.1% (inactive); in test [3] (at 92.4 µM (top of the series)), -32.9% (inactive). The call in test [4], in test [5], in test [6], in [9], in test [13] and in test [18] was inactive.
As to `COCCCOc1ccnc(CS(=O)c2nc3ccccc3[nH]2)c1C` (stereo not drawn), the Potency entry in test [1], in [2], in test [7], in test [11], in [12] and in [14] was “inactive” each time. Further, the Potency result in test [15], in test [16], in test [17] and in test [19] was “inactive” each time. Moreover, in test [3] (at 92.4 µM (top of the series)), the activity change, positive = activation is -25.6% (inactive). The outcome in test [4], in test [5], in test [6], in test [9], in test [13] and in test [18] was inactive. In [8], the Potency is 10.9 µM (active) and inactive.
Take `O=C(Oc1ccccc1)c1ccccc1`: the Potency entry in [1], in [2], in [7], in test [8], in test [11] and in test [12] was “inactive” in each case. In addition, the Potency entry in test [14], in [15], in test [16], in [17] and in [19] was “inactive” each time. Besides, the activity change, positive = activation in [3] (at 92.4 µM (top of the series)) is 4.89% (inactive) and 5.21% (inactive). Moreover, the compound was called inactive in test [4], in test [5], in [6], in test [9], in test [13] and in [18].
For the compound `COc1ccc(Nc2ccccc2)c(C)c1`, the Potency result in test [1] was “inactive and 101 µM (active)”; in [7] it was “inactive and 43.6 µM (active)”. Moreover, the Potency entry in test [2], in test [20], in test [8], in test [11], in test [12] and in test [14] was “inactive” each time. In addition, the Potency entry in [15], in [16], in test [17] and in test [19] was “inactive” throughout. Also, the activity change, positive = activation in test [3] (at 92.4 µM (top of the series)) was -0.657% (inactive). Moreover, the compound was called inactive in [4], in test [5], in test [6], in [9], in test [13] and in test [18].

The values above are taken from PubChem BioAssay (Tox21).
